# Sampled rows, rich in hits. Any-hit rate of the full collection: about 0.72%.
# PKA-R2B activ – activators of PKA-R2B holoenzyme, primary screen, biochemical, fluorescence polarization, Cy5-IP20, human. cAMP-dependent protein kinase catalytic subunit beta (Homo sapiens) + cAMP-dependent …. PKA-R2B holoenzyme dissociation; R2B truncated from residue 108, S112A mutant; 0% DMSO only, 100% 113 µM cGMP. activation, % at 11.4 µM. 0.079% of 340,000 active. AID 504700, 2011;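 active = activation above a cutoff set at the mean over all compounds plus 3 SD, cut at about 18% in these data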;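 also: higher means more holoenzyme dissociation and a rise in polarization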
# Neddylation inh – inhibitors of cullin neddylation, primary screen, biochemical, TR-FRET, uHTS, NAE and Ubc12 | 0.58% of 360,000 active | calls only at 25 µM | AID 651699, 2012; in the data active = inhibition above about 36%
# Target sequence (P61081 whole entry, looked up): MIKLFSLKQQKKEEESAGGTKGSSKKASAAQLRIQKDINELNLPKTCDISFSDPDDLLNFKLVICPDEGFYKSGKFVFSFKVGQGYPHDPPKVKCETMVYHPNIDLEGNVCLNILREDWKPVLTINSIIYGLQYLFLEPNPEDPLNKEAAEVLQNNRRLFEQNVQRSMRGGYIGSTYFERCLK
# Target sequence (Q13564 whole entry, looked up): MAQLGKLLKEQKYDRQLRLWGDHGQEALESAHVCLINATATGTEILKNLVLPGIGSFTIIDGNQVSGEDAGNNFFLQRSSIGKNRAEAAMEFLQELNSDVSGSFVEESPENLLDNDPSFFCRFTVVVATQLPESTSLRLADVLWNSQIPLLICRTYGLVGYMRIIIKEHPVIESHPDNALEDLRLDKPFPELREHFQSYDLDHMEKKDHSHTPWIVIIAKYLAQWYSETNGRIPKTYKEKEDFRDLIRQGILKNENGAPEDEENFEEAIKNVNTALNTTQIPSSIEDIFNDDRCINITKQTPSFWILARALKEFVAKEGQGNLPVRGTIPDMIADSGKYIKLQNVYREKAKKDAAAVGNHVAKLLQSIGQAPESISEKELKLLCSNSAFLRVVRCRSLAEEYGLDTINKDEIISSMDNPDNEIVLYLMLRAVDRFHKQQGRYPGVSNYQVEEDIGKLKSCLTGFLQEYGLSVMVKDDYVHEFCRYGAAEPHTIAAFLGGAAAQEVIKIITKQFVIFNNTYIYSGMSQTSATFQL
# PolyA inh – polyadenylation inhibitors in yeast reporter cells, primary screen, luminescence, S. cerevisiae. S. cerevisiae SKY197-pL101 polyadenylation reporter, beta-gal luminescence; efflux-impaired pdr1/pdr3 knockout yeast; score 100 = 6 SD above DMSO. activity score, % at 12 µM. 0.02% of 300,000 active;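 active = lowest replicate activity score at least 50, where 100 means six control SD above control mean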;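 also: yeast exposed to compound for 9 h at 30 °C; higher score means more reporter readthrough which indicates perturbed polyadenylation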
# PKA-R1A activ – activators of PKA-R1A holoenzyme, primary screen, biochemical, fluorescence polarization, Cy5-IP20, bovine R1A, mouse PKAc | AID 504707, 2011 | cAMP-dependent protein kinase type I-alpha regulatory subunit (Bos taurus) + … | activation, % at 11.4 µM | PKA-R1A dissociation; scaled: DMSO 0%, 113 µM cGMP 100% | 0.083% of 340,000 active;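 active = percent activation above the mean of all tested compounds plus 3 SD, cut at about 19% in these data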;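 also: higher means more PKAc released from R1A so a rise in polarization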
# R2B FP artifact – fluorescence polarization artefacts, biochemical, artefact control for PKA-R2B activator project | shares compounds with PKA-R2B activ | FP artifact counterscreen | activation, % at 11.4 µM | 6% of 270 active; in the data active = activation above about 20%;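 also: Cy5 labelled IP20 peptide probe with compound but no PKA protein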
# PKA-R2B act conf – activators of PKA-R2B holoenzyme, confirmation, biochemical, fluorescence polarization, human; shares compounds with PKA-R2B activ; PKA-R2B complex, activation; activation, % at 11.4 µM; 9% of 270 active; AID 504797, 2011; in the data active = activation above about 19%
# R1A FP artifact – FP signal interference without PKA proteins, confirmation, artefact control for PKA-R1A activator project, biochemical, fluorescence polarization, triplicate; Cy5-IP20 peptide alone, fluorescence polarization artifact counterscreen; 7% of 280 active; activation, % at 11.4 µM; shares compounds with PKA-R1A activ;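 active = mean activation over triplicate runs exceeds the adjusted cutoff derived for the parent primary screen, cut at about 19% in these data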;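 also: no PKA protein present so any polarization rise reflects compound interference; 0% = tracer peptide mix alone and 100% = mix with added PKA catalytic subunit; higher means stronger polarization artifact and likely false positive in parent screen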
# PKA-R1A confirm – activators of PKA-R1A holoenzyme, confirmation, biochemical, fluorescence polarization, Cy5-IP20, triplicate; 9% of 280 active; shares compounds with PKA-R1A activ; PKA-R1A holoenzyme dissociation; AID 504800, 2011; activation, % at 11.4 µM;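 active = mean activation over replicate wells exceeds the adjusted hit threshold taken from the earlier primary screen, cut at about 20% in these data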;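 also: 0% = holoenzyme mix with DMSO only and 100% = cGMP-activated control wells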
# Neddyl inh conf – blockade of NEDD8 conjugation to cullin – biochemical, TR-FRET, single concentration, confirmation | shares compounds with Neddylation inh | TR-FRET cullin neddylation biochemical assay | calls only at 25 µM | 13% of 1,800 active; in the data active = inhibition above about 40%;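 also: neddylation substrate is the cullin 1 ring ligase complex with SKP2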
# * = called active by the depositor; i = inactive; / = not tested or not shown; + = active, no number; ! = repeats disagree.
SMILES,PKA-R2B activ,Neddylation inh,PolyA inh,PKA-R1A activ,others
Cc1cccc(NC(N)=S)c1,-8.6,i,8.6,-15.0,
COC(=O)CNC(=O)c1cn(CCC#N)nc1-c1ccc(F)cc1,-5.0,i,4.4,-9.5,
CCCc1cc(=O)oc2cc(OCC(=O)N3CCC(C(=O)O)(c4ccccc4)CC3)ccc12,-2.3,+,1.8,-11.1,
CCCCCCC(=O)N/N=C/c1c(O)n(C(C)CC)c(=S)[nH]c1=O (configuration not stated),-8.4,i,-1.4,-14.3,
CCCCCCC(=O)N/N=C/c1c(O)n(C2CC2)c(=S)[nH]c1=O,8.1,+,-10.8,-10.6,Neddyl inh conf=i
C#CCN(C)C(C)Cc1ccccc1 (configuration not stated),18.8*,i,0.8,-8.4,R2B FP artifact=0.9;PKA-R2B act conf=2.0
COC(=O)c1ccc(CC(C(=O)c2ccccc2)N(C)C)cc1 (configuration not stated),1.2,i,14.9,-1.7,
CCOP(=O)(C(NC(=O)c1ccccc1Cl)=C(Cl)Cl)c1ccccc1 (configuration not stated),-0.5,i,-1.8,7.9,
Cc1cc(C=O)c(C)n1C1CC1,-9.1,i,36.1,-8.0,
O=C1CN=C(c2ccc[nH]2)c2cc(Cl)ccc2N1,4.7,+,6.8,3.2,Neddyl inh conf=+
Cc1cc(O)c2c(c1)C(=O)C13C(=C2O)C(=O)[C@H]2[C@@H](O)[C@@H]1[C@H]1[C@H](O)[C@@H]3C(=O)C3=C(O)c4c(O)cc(C)cc4C(=O)C312 (some centres not stated),36.7*,i,/,17.1,
Cc1ccc(/C=C2/C(=O)NC(=O)N(CCc3ccc(F)cc3)C2=O)o1,24.2*,i,-2.5,8.3,R2B FP artifact=1.9;PKA-R2B act conf=3.7
CN(C)c1ccc(/C=C/c2cc[n+](C)c3ccccc23)cc1,1.0,i,/,10.5,
CCOCC1(CCc2ccccc2)C(=O)NC(=S)NC1=O,-1.6,i,/,-9.2,
CCN1CCN(C(=O)COc2ccc(S(=O)(=O)N3CCOCC3)cc2C)CC1,-1.3,i,21.8,2.4,
O=C1CN=C(c2ccc(Br)cc2)c2oc3ccccc3c2N1,6.0,+,1.9,-7.0,Neddyl inh conf=i
CN(C)C(=O)Oc1c(Cl)cc(Cl)c2ccccc12,-0.8,i,2.7,2.8,
c1ccc(-c2nnc(C3CC(c4cccnc4)=NO3)o2)cc1 (configuration not stated),1.9,i,-5.2,5.4,
CCn1cc(CN2CCCC(C(=O)c3cccc(OC)c3)C2)c(C)n1 (configuration not stated),2.3,i,-5.9,4.8,
CCCc1cc(=O)oc2cc(OCC(=O)N3CCN(Cc4ccc5c(c4)OCO5)CC3)ccc12,-3.8,i,11.8,2.2,
S=C=Nc1cccc(C2(N3CCCCC3)CCCCC2)c1,0.0,i,/,-3.6,
CCOP(=O)(OCC)C(NC(=O)c1ccccc1Cl)=C(Cl)Cl,18.5*,i,-0.4,13.5,R2B FP artifact=7.5;PKA-R2B act conf=0.4
Cn1c(O)c(C=NCCN2CCNCC2)c(=O)[nH]c1=O,/,i,5.2,/,
O=C(N/N=C/c1c(O)n(Cc2ccccc2)c(=O)[nH]c1=O)c1ccccc1O,-6.5,+,12.5,-16.4,
COc1cc2c(cc1O)C[C@H]1NCCc3cc4c(c-2c31)OCO4,-4.0,+,-6.2,-1.0,
SMILES,PKA-R2B activ,Neddylation inh,PolyA inh,PKA-R1A activ,others
CCCn1cc(CN2CCCC(C(=O)c3cccc(OC)c3)C2)c(C)n1 (configuration not stated),21.1*,i,9.8,8.3,R2B FP artifact=2.2;PKA-R2B act conf=0.6
Cc1nn(Cc2ccccc2)c(C)c1C(=O)OCC(=O)Nc1cc(S(C)(=O)=O)ccc1Cl,-2.5,i,-8.0,-7.1,
O=C1NC(=S)NC(=O)C1=Cc1cccn1-c1ccc(O)cc1,1.5,i,27.9,21.2*,R1A FP artifact=3.8;PKA-R1A confirm=1.4
Cc1cc(N(CCCl)CCCl)ccc1C=NNC(=O)c1cccnc1,2.5,+,/,0.8,Neddyl inh conf=i
N#CCCn1cc(C=C2C(=O)NC(=O)NC2=O)c(-c2ccccc2)n1,19.1*,i,-7.7,9.5,R2B FP artifact=4.7;PKA-R2B act conf=1.9
O=C(O)c1cccc2c1NC(C(=O)O)C1CC(Sc3ccccc3[N+](=O)[O-])C(Cl)C21 (configuration not stated),21.5*,i,/,5.4,R2B FP artifact=24.0*;PKA-R2B act conf=14.8
COc1ccccc1-n1c(-c2ccccc2Cl)nc2ccccc2c1=O,-2.9,i,3.2,-9.5,
Oc1ccc2c3c1O[C@H]1[C@@H](O)CC[C@@]4(O)[C@@H](C2)N(CC2CCC2)CC[C@]314,18.7*!,i,-1.3,-9.2,R2B FP artifact=5.3;PKA-R2B act conf=2.7
CC(Cc1ccccc1)N(C)CC1C(=O)C2CCC1C2 (configuration not stated),-3.0,i,/,-12.3,
COc1cccc(-n2c(O)c(C=NCCN3CCNCC3)c(=O)[nH]c2=S)c1,-4.7,i,-9.2,-3.4,
CCn1c(O)c(/C=N/NC(=O)c2ccccc2)c(=O)[nH]c1=S,2.5,+,-21.4,-5.8,Neddyl inh conf=i
C[n+]1ccc(-c2ccccc2)c2ccccc21,1.7,+,5.5,-2.2,Neddyl inh conf=+
CN(C)C(=O)Oc1ccc(Cl)c2cccnc12,5.4,+,18.9,-2.5,Neddyl inh conf=i

# Screens deposited in PubChem BioAssay by several laboratories.
